The values that follow come from PubChem BioAssay AID651610 (Broad Institute, 2012).

Broadly, the inhibition is the drop in the measured response relative to a control, in per cent.

In all, about 360,000 compounds went through this assay and about 3,900 (1.1%) were called active. What follows is part of a selection rich in actives, with near analogues and random picks from the rest. A number with no mark means an inactive call.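 Rule for the calls: active = mean replicate inhibition score of at least 50 and every replicate individually at or above 50; inconclusive = only one of the two criteria met; inactive = mean below 50 and not all replicates reaching 50.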

A short description of this assay: blockers of JRFL envelope-mediated fusion – HeLa-JRFL effector, CEM21 target cells, luciferase, primary screen (AID 651610).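 Note: 0% = plate neutral controls and 100% = maraviroc near 300 nM.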 The note with it: HeLa-JRFL Env/CEM21 cell fusion, stronger effect = higher value; at 16.7 µM unless noted.
Take `C[C@@H]1CCCCO[C@@H](CN(C)Cc2ccncc2)[C@H](C)CN([C@@H](C)CO)C(=O)c2cc(NS(=O)(=O)c3ccccc3)ccc2O1`: the inhibition was 18.8%.
The value for `Cc1noc(C)c1S(=O)(=O)Nc1ccc2c(c1)CC(=O)N([C@@H](C)CO)C[C@H](C)[C@@H](CN(C)S(=O)(=O)c1cn(C)cn1)O2` was -11.7%; that for `O=C(CSc1ncnc2scc(-c3ccccc3)c12)NCc1ccc2c(c1)OCO2` was 22.4% [at 12.3 µM]; that for `OCCCNc1nccc(-c2cc(Nc3cccc(Cl)c3)ncn2)n1` was 95.7% [at 12.3 µM] (active).
Turning to `CC(NCc1ccccc1OC1CCCC1)c1ccccc1` (configuration not stated), the inhibition was 62.5% [at 12.3 µM] (active).
In the case of `COc1ccc(C2CC(c3cccs3)Nc3nnnn32)cc1` (configuration not stated), the inhibition is 15.5% [at 12.3 µM].
For `C[C@@H]1CN([C@H](C)CO)C(=O)Cc2cc(NC(=O)CCCN(C)C)ccc2O[C@@H]1CN(C)S(=O)(=O)c1cccs1`, the inhibition is -1.4%.
As to `C[C@@H]1CN([C@@H](C)CO)C(=O)Cc2cc(NS(=O)(=O)c3ccc(F)cc3)ccc2O[C@@H]1CN(C)S(=O)(=O)c1cccs1`, the inhibition is 2.26%.
The value for `CCC(C)N1C(=S)SC(C)(C)C1N(O)C(=O)NC1CCCCC1` (configuration not stated) was 16.9% [at 12.3 µM].
Consider `O=C(NCc1ccccn1)[C@@H]1[C@@H](CO)[C@@H]2Cn3c(ccc(/C=C/c4ccccc4)c3=O)[C@H]1N2CC1CC1`, for which the inhibition is -8.79%.
In the case of `COc1ccccc1C(=O)NC(CCSC)C(=O)N1CCN(C(C)=O)CC1` (configuration not stated), the inhibition is -8.21% [at 12.3 µM].
The value for `Cc1occc1C(=O)Nc1cccc(S(=O)(=O)N2CCOCC2)c1` was -25.4% [at 12.3 µM]; that for `C[C@@H]1CCCCO[C@H](CN(C)Cc2ccc(C(F)(F)F)cc2)[C@H](C)CN([C@H](C)CO)C(=O)c2cc(NC(=O)Nc3ccc(F)cc3)ccc2O1` was 9.27%.
`CCC(=O)N[C@H]1C=C[C@@H](CC(=O)NCC2CCCCC2)O[C@H]1CO`: the inhibition was 4.15%.
Turning to `C[C@H](CO)N1C[C@H](C)[C@@H](CN(C)S(=O)(=O)c2ccc(F)cc2)Oc2c(NC(=O)Nc3ccccc3)cccc2C1=O`, the inhibition was -4.04% [at 12.3 µM].
With `CC(C)(C)NC(=O)C(CCc1ccccc1)n1c(=O)c(-c2ccccc2)nc2ccccc21` (configuration not stated), the inhibition was 20.1% [at 12.3 µM].
On to `C[C@@H]1CCCCO[C@@H](CN(C)CC2CC2)[C@@H](C)CN([C@H](C)CO)C(=O)c2cc(NC(=O)C3CCCCC3)ccc2O1`, for which the inhibition is 19.6%.
Under `COc1ccccc1S(=O)(=O)Nc1ccc2c(c1)C(=O)N(C)C[C@H](OC)[C@H](C)CN[C@H](C)CO2` stands -20.4%; under `C[C@@H]1CN([C@H](C)CO)C(=O)c2cc(N(C)C)ccc2O[C@@H]1CN(C)S(=O)(=O)c1cn(C)cn1`, 4.03%; under `CCCCn1c(SCc2ncc(-c3ccccc3)o2)nc2cc(S(N)(=O)=O)ccc21`, 32.4% [at 12.3 µM] (active).
In the case of `Cc1ccc(NC(=O)NNC(=O)c2sccc2-n2cccc2)cc1`, the inhibition is -3.39% [at 12.3 µM].
As for `CCOC(=O)C1C(C)C(C(C)(C)C)N(S(=O)(=O)c2ccc(C)cc2)C1c1ccccc1` (configuration not stated), the inhibition was 77.2% [at 12.3 µM] (active).
Under `CC(C)(C)NCc1cc(Br)ccc1OC1CCCC1` stands 14.4% [at 12.3 µM]; under `S=C(c1ccc(-c2ccccc2)o1)N1CCCCC1`, -140% [at 12.3 µM].
`C[C@@H]1CN([C@@H](C)CO)S(=O)(=O)c2ccc(C#Cc3ccc(F)cc3)cc2O[C@H]1CN(C)C(=O)NC1CCCC1`: the inhibition is -2.36%.
On to `CCOC(=O)C(Cc1ccccc1)NC(=O)CCC(=O)c1ccc(OC)cc1` (configuration not stated), for which the inhibition is 4.22% [at 12.3 µM].
Take `CO[C@@H]1CN(C)C(=O)c2cc(NS(=O)(=O)c3ccccc3)ccc2OC[C@@H](C)N(C(=O)NC(C)C)C[C@@H]1C`: the inhibition is 3.87%.
The value for `CN1CCN(C(=O)C[C@H]2C[C@@H]3c4cc(NC(=O)NC5CCCC5)ccc4O[C@@H]3[C@@H](CO)O2)CC1` was -8.97%; that for `CCCC(=O)Nc1ccc2c(c1)OC[C@@H](C)N(CC1CCOCC1)C[C@H](C)[C@H](OC)CN(C)C2=O` was -7.57%; that for `C[C@@H]1CN([C@H](C)CO)S(=O)(=O)c2ccc(-c3ccccc3)cc2O[C@H]1CN(C)C(=O)C1CCC1` was 19.5%.
For the compound `C[C@@H]1CN([C@H](C)CO)C(=O)c2cccc(NS(=O)(=O)c3cn(C)cn3)c2O[C@H]1CN(C)Cc1ccc(C(=O)O)cc1`, the inhibition was 16.1%.
In the case of `C[C@@H]1CN([C@H](C)CO)C(=O)Cc2cc(NC(=O)Cc3ccccc3)ccc2O[C@H]1CN(C)S(=O)(=O)c1cccs1`, the inhibition was 25.8%.
In the case of `Cc1ccc(-c2cn3cc(C)ccc3n2)cc1`, the inhibition was 60.5% [at 12.3 µM] (active).
For the compound `C[C@@H]1CN([C@@H](C)CO)C(=O)c2cc(-c3cncnc3)cnc2O[C@H]1CN(C)C(=O)c1cccc(F)c1`, the inhibition is -6.88%.
Regarding `CN(C)C=NC(=O)c1cccn1-c1ncc(C(F)(F)F)cc1Cl`, the inhibition was 8.04% [at 12.3 µM].
The value for `C[C@@H]1CN([C@H](C)CO)S(=O)(=O)c2ccc(Br)cc2O[C@@H]1CN(C)Cc1cncnc1` was -25.8%; that for `CCN(CC)CCN(C(=O)c1cc(Cl)sc1Cl)c1nc2cc3c(cc2s1)OCO3` was 71.9% [at 12.3 µM] (active).
In the case of `C=CC1=CCN(S(=O)(=O)C(C)(C)C)[C@@H]1CCO`, the inhibition is 21.3% [at 12.3 µM].
In the case of `Cc1ccccc1-c1cnc2c(c1)C(=O)N([C@H](C)CO)C[C@H](C)[C@@H](CN(C)C(=O)c1ccccc1)O2`, the inhibition is -8.15%.
For the compound `FC(F)(F)c1ccc(-n2cn[nH]c2=S)cc1`, the inhibition was 2.89% [at 12.3 µM].
Under `Cc1ccc(-c2csc(NC(=O)C3=COCCO3)n2)cc1C` stands 55.4% [at 12.3 µM] (active); under `C[C@H](CO)N1C[C@H](C)[C@@H](CN(C)C(=O)C2CC2)Oc2cc(C#CC(C)(C)O)ccc2S1(=O)=O`, -33.6%; under `O=C(Nc1cccn(Cc2ccccc2Cl)c1=O)NC1CCCCC1`, -4.39% [at 12.3 µM].
Consider `O=C(c1ccc(C(F)(F)F)cc1)N1CCC(=O)N([C@H](COCc2ccccc2)Cc2ccccc2)CC1`, for which the inhibition is -5.07% [at 12.3 µM].
Take `CSCCC(NS(=O)(=O)c1ccc2c(c1)oc(=O)n2C)C(=O)NCc1ccccc1` (configuration not stated): the inhibition is -4.2% [at 12.3 µM].
Under `COc1ccccc1CNC(=O)CCCN1C(=O)NC2(CCCC2)C1=O` stands 2.68% [at 12.3 µM].
For the compound `COc1ccc(C(N)c2csc(NC(=O)Nc3cccc(C(F)(F)F)c3)n2)cc1` (configuration not stated), the inhibition was 18.1% [at 12.3 µM].
As for `Fc1ccc(-n2c(Cc3ccccc3)nnc2SCc2nc(-c3ccc(Cl)cc3)no2)cc1`, the inhibition was 79.7% [at 12.3 µM] (active).
With `Cc1ccc(S(=O)(=O)Nc2ccc3c(c2)C(=O)N([C@H](C)CO)C[C@@H](C)[C@H](CN(C)S(=O)(=O)c2cccs2)OCCCC[C@@H](C)O3)cc1`, the inhibition is -10.4%.
On to `COc1ccc(NC(=O)Nc2ccc3c(c2)CC(=O)N([C@H](C)CO)C[C@H](C)[C@H](CN(C)S(=O)(=O)c2ccc(OC)cc2)O3)cc1`, for which the inhibition is 42.7%.
Under `O=C(c1ccc(S(=O)(=O)N2CCCC2)cc1)N1CCN(c2ccccc2F)CC1` stands -21.7% [at 12.3 µM]; under `CCCCC[C@@H]1C=C(C(=O)OCC)[C@H](c2ccccc2)N1S(=O)(=O)c1ccc(C)cc1`, -5.02% [at 12.3 µM]; under `COc1cccc(CNCCc2c[nH]c3ccccc23)c1OCc1ccccc1F`, 79.1% [at 12.3 µM] (active).
As to `CC1=C(C(=O)N2CCOCC2)CC(CC(=O)NCC2CCCCC2)C(=O)N1Cc1ccc(F)cc1` (configuration not stated), the inhibition was 6.87% [at 12.3 µM].
As to `CN(C)[C@@H]1C(=O)C(C(N)=O)=C(O)[C@@]2(O)C(=O)C3=C(O)c4c(O)ccc(Cl)c4[C@@H](O)[C@H]3C[C@@H]12`, the inhibition is 71.9% [at 12.3 µM] (active).
Turning to `CNC[C@@H]1Oc2c(NC(=O)C3CCOCC3)cccc2C(=O)N([C@@H](C)CO)C[C@H]1C`, the inhibition was -14.2%.
Under `O=C(C[C@@H]1C[C@@H]2c3cc(NC(=O)C4CCC4)ccc3O[C@@H]2[C@@H](CO)O1)NCCN1CCCCC1` stands -4.86%.
On to `C=CCn1c(C)cc(C2=NNC(=NCC)SC2)c1C`, for which the inhibition is 68.8% [at 12.3 µM] (active).
Take `CCN(CC)CCCN=Cc1c(O)n(-c2ccc(C)cc2)c(=O)c2ccccc12`: the inhibition is -12.6% [at 12.3 µM].
With `C/C=C/c1ccccc1[C@@H]1[C@@H](C#N)N(c2nc(CC)cs2)[C@@H]1CO`, the inhibition was -1.66%.
`O=C(C[C@H]1C[C@H]2c3cc(NC(=O)c4ccc5c(c4)OCO5)ccc3O[C@H]2[C@@H](CO)O1)NCc1cccc(F)c1`: the inhibition is -9.68%.
Take `C[C@@H]1CN([C@@H](C)CO)C(=O)c2cc(NS(=O)(=O)c3ccccc3)ccc2O[C@@H](C)CCCCO[C@H]1CN(C)S(=O)(=O)c1cccs1`: the inhibition is -25.8%.
